PubChem BioAssay (NCATS)
Records with an inconclusive call do not appear. Where a call stands in place of a potency, no number is given. Calls of active or inactive are those of the source. Unless noted, the call rests on the fitted dose curve; in most records, active means well fitted curve in the direction sought with a large enough effect in the repeat runs; inconclusive means weak or mixed curves; inactive means no such curve, though single readings can be large; an effect the other way counts as inactive or inconclusive.

Columns and labels:
[1] = biological target: Cytochrome P450 2D6 (Homo sapiens) (UniProt P10635); assay: Cytochrome P450 family 2 subfamily D member 6 (CYP2D6) small molecule antagonists: luciferase biochemical (cell-free) qHTS assay (AID 1645840); conditions: P450-Glo CYP2D6 enzyme, luciferin luminescence, 1 h; series mostly up to 57.4 µM; further: nearly all actives have a fitted effect of over 55% in size
Procedure, shortened: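 P450-Glo CYP2D6 system: proluciferin substrate converted by enzyme to luciferin, read by luminescence proportional to activity. Enzyme-substrate mix with compound 10 min at room temperature, then NADPH regeneration 1 h before detection reagent.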

[2] = biological target: Cytochrome P450 3A4 (Homo sapiens) (UniProt P08684); assay: Cytochrome P450 family 3 subfamily A member 4 (CYP3A4) small molecule antagonists: luciferase qHTS assay (AID 1645841); conditions: P450-Glo CYP3A4 enzyme assay, luciferin luminescence; series mostly up to 57.4 µM; further: nearly all actives have a fitted effect of over 45% in size
Procedure, shortened: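 P450-Glo CYP3A4 enzyme with proluciferin substrate was preincubated with DMSO-dissolved compounds for 10 min at room temperature. NADPH regeneration solution started a 1 h reaction. Detection reagent stopped it, and luminescence was read after 20 min.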

[3] = biological target: Cytochrome P450 2C9 (Homo sapiens) (UniProt P11712); assay: Cytochrome P450 family 2 subfamily C member 9 (CYP2C9) small molecule antagonists: luciferase biochemical (cell-free) qHTS assay (AID 1645842); conditions: P450-Glo CYP2C9 enzyme assay, luciferin luminescence; series mostly up to 57.4 µM; further: nearly all actives have a fitted effect of over 55% in size
Procedure, shortened: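 P450-Glo CYP2C9 system: proluciferin substrate with enzyme in mix containing 0.4% BSA, 10 min at room temperature, then NADPH regeneration solution added and incubated 1 h at 37C. Detection reagent stopped reaction; luminescence read after 20 min as RLU.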

[4] = Primary qHTS for inhibitors of nuclear receptor binding SET domain protein 2 (NSD2) in an isogenic RCH-ACV NSD2 p.E1099K mutant (9B) (AID 1645876; active means well fitted curve in the direction sought with a large enough effect; an effect the other way counts as inactive or inconclusive; further: potency means the concentration at half of the fitted maximal effect; nearly all actives have a fitted effect of over 70% in size); conditions: RCH-ACV (leukaemia line) NSD2 E1099K (9B) viability, CellTiter-Glo, 72 h; series mostly up to 44.9 µM

Chain of Cytochrome P450 2D6 (Homo sapiens) (P10635 whole entry, looked up): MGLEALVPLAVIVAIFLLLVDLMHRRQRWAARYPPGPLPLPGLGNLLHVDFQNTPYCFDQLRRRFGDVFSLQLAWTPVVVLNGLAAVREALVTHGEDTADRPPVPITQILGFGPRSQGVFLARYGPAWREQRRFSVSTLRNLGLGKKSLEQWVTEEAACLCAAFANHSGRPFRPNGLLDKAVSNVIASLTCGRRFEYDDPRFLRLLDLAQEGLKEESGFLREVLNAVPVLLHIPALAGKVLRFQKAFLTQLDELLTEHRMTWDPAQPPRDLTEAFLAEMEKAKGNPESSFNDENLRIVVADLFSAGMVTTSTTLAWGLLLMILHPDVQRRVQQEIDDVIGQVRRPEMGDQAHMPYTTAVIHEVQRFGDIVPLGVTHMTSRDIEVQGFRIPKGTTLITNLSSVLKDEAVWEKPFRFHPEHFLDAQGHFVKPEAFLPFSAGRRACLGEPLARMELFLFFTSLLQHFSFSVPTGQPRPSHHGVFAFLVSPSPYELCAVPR
Chain of Cytochrome P450 2C9 (Homo sapiens) (P11712 whole entry, looked up): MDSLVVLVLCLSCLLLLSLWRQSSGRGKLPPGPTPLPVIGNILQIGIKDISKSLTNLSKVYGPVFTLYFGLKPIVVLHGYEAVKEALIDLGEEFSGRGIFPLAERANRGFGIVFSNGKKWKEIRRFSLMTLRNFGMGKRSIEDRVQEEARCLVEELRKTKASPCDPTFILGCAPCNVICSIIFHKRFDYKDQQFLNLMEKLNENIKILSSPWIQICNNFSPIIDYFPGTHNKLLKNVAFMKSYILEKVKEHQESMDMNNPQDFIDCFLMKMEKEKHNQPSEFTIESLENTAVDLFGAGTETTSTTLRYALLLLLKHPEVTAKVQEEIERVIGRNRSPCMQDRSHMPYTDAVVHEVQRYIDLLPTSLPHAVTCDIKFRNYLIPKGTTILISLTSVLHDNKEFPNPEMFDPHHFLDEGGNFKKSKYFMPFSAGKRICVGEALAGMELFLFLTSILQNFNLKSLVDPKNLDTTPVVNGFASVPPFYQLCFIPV
Chain of Cytochrome P450 3A4 (Homo sapiens) (P08684 whole entry, looked up): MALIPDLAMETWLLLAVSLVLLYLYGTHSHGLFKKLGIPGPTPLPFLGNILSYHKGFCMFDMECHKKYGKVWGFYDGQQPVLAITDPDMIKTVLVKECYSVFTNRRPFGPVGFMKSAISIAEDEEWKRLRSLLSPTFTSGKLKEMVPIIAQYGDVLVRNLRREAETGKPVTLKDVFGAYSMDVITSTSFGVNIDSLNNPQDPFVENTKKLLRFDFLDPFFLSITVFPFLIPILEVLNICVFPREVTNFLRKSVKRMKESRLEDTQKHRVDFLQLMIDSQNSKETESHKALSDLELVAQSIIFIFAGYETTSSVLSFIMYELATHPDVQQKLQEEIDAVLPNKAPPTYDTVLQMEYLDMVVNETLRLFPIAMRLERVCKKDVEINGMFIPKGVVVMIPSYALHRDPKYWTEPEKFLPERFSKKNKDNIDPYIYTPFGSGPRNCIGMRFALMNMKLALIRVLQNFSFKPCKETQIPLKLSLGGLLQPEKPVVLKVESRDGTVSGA

SMILES | Potency [1] | outcome [2] | Potency [3] | Potency [4]
Nc1ccc(S(=O)(=O)Nc2ncccn2)cc1 | inactive | inactive | inactive | 
CC(C)c1ccccc1Cc1cc(C(=O)Nc2ccc(S(=O)(=O)c3ccccc3C(C)(C)C)cc2)c(O)c(O)c1O |  |  |  | 13.2 µM (active)
